Most compounds without a hit are left out; they make up all but 4.2% or so of the library.
V-ATPase pH: regulators of yeast V-ATPase proton transport | S. cerevisiae, pHLuorin cytosolic pH fluorescence | response, % at 10 µM | 350,000 compounds, 0.37% hits; in the data active = response mostly above about 7.3%, no sharp cut-off; inactive = mostly below about 5.4%; note: actives read high
tim23-1 inh: growth inhibitors of tim23-1 mutant yeast | S. cerevisiae tim23-1 growth, BacTiter-Glo luminescence, 24 h | 330,000 compounds, 1.3% hits | inhibition, % at 20 µM;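 active = growth inhibition of the mutant yeast at or above 50%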;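 note: temperature-sensitive mutant grown at 25 °C; plate controls were DMSO-treated mutant yeast for no effect and medium wells lacking yeast for full effect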
NALP3 yeast inh: blocks the NALP3 inflammasome reconstituted in yeast; Yeast reconstituted NLRP3/ASC/caspase-1, beta-gal luminescence, 24 h; inhibition, % at 10 µM; 330,000 compounds, 0.39% hits; AID 2825;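 active = inhibition of 50% or more; inactive = inhibition below 50%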;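 note: plate controls were induced DMSO wells for no effect and uninduced yeast grown without galactose for full effect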
TIM10 inh: growth inhibitors of TIM10 yeast strain | S. cerevisiae TIM10 strain growth, BacTiter-Glo luminescence, 24 h | inhibition, % at 10 µM | 330,000 compounds, 1.4% hits | AID 463195;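 active = inhibition of 40% or more at the single tested concentration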;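 note: wild-type TIM10 isogenic control strain grown at permissive 25 °C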
NALP1 inh: NALP1 inhibition; S. cerevisiae NALP1/ASC/caspase-1 growth, X-gal OD620, 72 h; inhibition, % at 10 µM; 280,000 compounds, 0.61% hits; in the data active = inhibition mostly above about 24%, no sharp cut-off; inactive = mostly below about 32%
tim10-1 inh: growth inhibitors of tim10-1 mutant yeast; S. cerevisiae tim10-1 ts strain growth, BacTiter-Glo, 24 h; inhibition, % at 20 µM; 330,000 compounds, 2.2% hits; AID 463190;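 active = inhibition of at least 40%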;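 note: mutant grown at 25 °C; 0% = DMSO wells with yeast and 100% = wells holding no yeast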
Active calls of the source: *; / = not tested or not shown; ! = a repeat was not active.

SMILES	V-ATPase pH	tim23-1 inh	NALP3 yeast inh	TIM10 inh	NALP1 inh	tim10-1 inh
COc1cccc(C(=O)COC(=O)CCC(=O)c2ccccc2)c1	-5	25	8	8	3	28
COc1ccc(-c2nnc(SCc3cccc(C)c3)n2N)cc1	-3	20	8	25	-14	12
NC(=O)c1ccsc1NC(=O)c1ccc(N2CCCC2=O)cc1	-1	2	17	9	10	22
CC(C)n1c(SCC(=O)NC2CC2)nnc1-c1ccco1	3	-7	1	2	-1	-22
CN1CCN(Cc2nc3ccccc3c(=O)n2Cc2nc(-c3cccc([N+](=O)[O-])c3)cs2)CC1	-3	14	8	14	34*	18
COc1ccc(C(=O)NC(=S)NCCc2ccccc2)cc1	/	2	9	1	7	17
O=C(OCc1nnc(-c2ccc([N+](=O)[O-])cc2)o1)c1ccc(F)c(S(=O)(=O)N2CCOCC2)c1	17*	3	7	6	/	33
O=C(CSc1ccc2nnc(-c3ccc(Cl)cc3)n2n1)N1CCCC1	14*	-20	18	-18	/	14
COc1ccccc1N(CC(=O)N1CCCC1)S(=O)(=O)c1cc([N+](=O)[O-])ccc1Cl	-1	19	4	11	/	18
CCN(CC(=O)NCc1ccc(Cl)cc1)C(=O)C1CCN(S(=O)(=O)c2ccc(OC)c(OC)c2)CC1	1	-7	3	1	/	-19
Nn1cnc2scc(-c3cccs3)c2c1=O	0	3	24	-2	6	-10
COc1ccc2cnn(-c3ccc(C)cc3)c(=O)c2c1OC	10	24	20	8	64*	19
Cc1ccc(NC(=O)/C(Cl)=C/c2ccccc2)cc1C	-1	39	36	25	37*	5
OCCc1c[nH]c2ccc(C(F)(F)F)cc12	-3	5	21	1	-1	13
Cn1c(-c2nonc2N)nc2ccccc21	0	11	14	8	29*	8
CC(=O)N1c2ccc(S(=O)(=O)N3CCCCC3)cc2CC1C(=O)NCc1ccccc1C (configuration not stated)	4	-1	5	5	-8	3
Cc1cccc(C)c1NC(=O)C1CCCN1C(=O)Nc1cccc(F)c1 (configuration not stated)	2	8	11	-13	0	6
CC1=NN(c2ccccc2)C(=O)/C1=C/c1ccc(Cl)cc1	-1	42	12	25	4	24
Nc1c(-c2ccccc2)nc(Cl)nc1-c1ccccc1	8	11	10	14	34*	24
CC(C)NCCCCOc1ccc(Br)cc1Cl	-2	8	20	10	28*	13
Cc1nnn(C23CC4CC(CC(CC(=O)Nc5cccc(F)c5)(C4)C2)C3)n1	-2	21	6	-13	29*	7
O=C(O)CSc1c(-c2ccccc2)[nH]c2ccccc12	17*	20	-7	12	-2	23
Cc1nc2cc(NC(=O)NCCCO)ccc2o1	5	16	4	-1	29*	-20
C#CCNC(=O)C1=C[C@@H](C(C)(C)C)C[C@@H](OCc2ccc(CO)cc2)O1	15	20	12	5	30*	-2
Cc1ccc(N=C2NC(=O)/C(=C/c3cccnc3)S2)c(C)c1	0	47	30	33	22	25
SMILES	V-ATPase pH	tim23-1 inh	NALP3 yeast inh	TIM10 inh	NALP1 inh	tim10-1 inh
CNCCCC12CCC(c3ccccc31)c1ccccc12	-2	8	36	12	29*!	15
O=S(=O)(c1cccs1)N1CCN(c2ccc(O)cc2)CC1	-1	14	24	11	35*	1
CC(C)N1CCc2c(sc(NC(=O)CCS(=O)(=O)c3ccccc3)c2C#N)C1	-1	-17	19	3	23	-1
CC(C)CC(=O)/C(=C\c1ccc(Cl)cc1Cl)n1cncn1	2	/	/	/	112*	/
CC(C)c1nc2ccccn2c1NC1CCCCC1	-4	6	20	4	24*	11
Cc1ncoc1C(=O)NC1CC(C)(C)Cc2c1cnn2-c1ccccc1 (configuration not stated)	-2	9	28	9	4	16
CCSc1nnc(NC(=O)c2ccccc2)s1	1	30	43	4	46	1
Cc1nnc(C)c2c(C)n(-c3ccc4ncccc4c3)c(C)c12	1	-3	-6	0	25*	16
O=C(CCN1CCN(Cc2ccccc2)CC1)NNC(=O)Nc1cccc([N+](=O)[O-])c1	3	4	22	7	26*	6
CC1CC(C)CN(CC(O)COCc2ccccc2F)C1 (configuration not stated)	-1	15	23	4	20	-4
CC(=O)N1CCN(C(=O)c2cc3c(s2)CCCC3)CC1	18*	/	/	/	/	/
CC1C(=O)N2CCCc3cc(S(=O)(=O)NCc4ccccc4Cl)cc1c32 (configuration not stated)	-2	17	12	-3	24	22
CC[C@@]1(c2ccccc2)C(=O)N(C(=O)OC)N1C(=O)OC	3	-8	13	-14	-9	0
Cc1ccccc1C(=O)NNC(=S)NC(=O)c1ccc(Cl)cc1Cl	1	0	37	23	-10	15
O=C(Nc1ncc2c(n1)-c1ccccc1CC2)c1cccs1	1	38	-1	27	17	26
CCOC(=O)COc1ccc2ccccc2c1/C=C/[N+](=O)[O-]	-2	/	/	/	79*	/
CC1=CCC(/C=N\Nc2nnc3c(n2)[nH]c2ccccc23)CC1 (configuration not stated)	/	-16	10	-16	17	-8
O=C1OC(c2ccccc2)(N(Nc2ccccc2)c2ccccc2)c2ccccc21 (configuration not stated)	-20	/	/	/	/	/
Cc1c(OCC(=O)NCCN2CCOCC2)ccc2c1oc(=O)c1ccccc12	1	9	11	6	4	16
Cc1ccc(/C=N/NC(=O)c2cc(C)oc2C)cc1	-2	8	20	0	36*	-23
COc1cc2c(cc1OC)C(c1cccc(C)c1)CC(=O)N2 (configuration not stated)	0	0	20	12	44*	10
COc1ccc(CCN(C)C2CC(=O)N(c3ccccc3)C2=O)cc1OC (configuration not stated)	2	33	4	19	56*	23
CCCCn1c(N)c(N(CC(C)C)C(=O)CSCC(=O)Nc2ccc(C)cc2)c(=O)[nH]c1=O	0	9	4	22	/	0
CC1=C(C(=O)N(C)C)CC(CC(=O)NCc2cccs2)C(=O)N1CCCN1CCCC1=O (configuration not stated)	2	/	/	/	/	/

Screening results: PubChem, several laboratories
